16 compounds from PubChem BioAssay (NCI) can be followed below.

What all share (assay): NCI-60 one-dose screen, 48 h (100 = growth as untreated, 0 = no growth, -100 = all killed)
Common to all, as to conditions: 10 µM

In test [1] the test system is BT-549 breast.
Test [2] has as its system MDA-MB-435 melanoma.
The test system of test [3] is SW-620 colon.
The test system of test [4] is MCF7 breast.
Test [5] concerns HCT-116 colon.
The subject of test [6] is HCC-2998 colon.
The test system of test [7] is KM12 colon.
In test [8] the test system is MDA-MB-468 breast.

Compounds without any hit were thinned out: in the full panel of roughly 83,000, 20% have a hit.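 Activity criterion: percent growth below 10, measured after cells in 96-well plates were exposed to a single compound concentration for 48 hours.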 Unmarked numbers belong to inactive results. Active and inactive are the calls of the source.

Regarding `CN1CCCN(Cc2ccc(C(=O)Nc3cccc(Nc4ccc5cc(O)ccc5n4)c3)cc2C(F)(F)F)CC1`, the growth in test [1] was 98%; in test [2], 37.9%; in test [3], -25.8% (active); in test [4], -22.8% (active); in test [5], 3.55% (active); in test [6], -15.1% (active). For the same compound, the growth is 25.8% in test [7] and 5.76% (active) in test [8].
With `N#Cc1c(NC(=O)c2ccc(C(F)(F)F)c(Cl)c2)sc2c1CCC(=O)C2`, the growth is -82.1% (active) in test [1]; -68.4% (active) in test [2]; -56.8% (active) in test [3]; -3.57% (active) in test [4]; -44.9% (active) in test [5]; -74.4% (active) in test [6]. For the same compound, the figures for the growth in test [7] and in test [8] were -28.4% (active) and -71.2% (active), respectively.
On to `CC(=O)Nc1ccc(-c2cn(-c3cccc(C(=O)Nc4cc(CN5CCOCC5)cc(C(F)(F)F)c4)c3)nn2)cn1`, for which the growth in test [1] is -82.1% (active); in test [2], -89.1% (active); in test [3], -72.6% (active); in test [4], -84% (active); in test [5], -56.1% (active); in test [6] it was -95.6% (active). The growth in test [7] was -42.7% (active); in test [8], -92.1% (active).
Consider `C[C@H]1[C@H](C)CC[C@]2(COC(=O)CCC(=O)NCC#CCN3CCNCC3)CC[C@]3(C)C(=CC[C@@H]4[C@@]5(C)CCCNC(C)(C)[C@@H]5CC[C@]43C)[C@H]12`, for which the growth in test [1] was 55.4%; in test [2] it was 32.4%; in test [3], -2.55% (active); in test [4], 1.4% (active); in test [5], 10.5%; in test [6], -41.7% (active). Further, the values for the growth in test [7] and in test [8] were 32.4% and 17.9%, respectively.
`COc1ccc(-c2c(N)c(=O)n(C)c3ccccc23)cc1`: the growth in test [1] is 43%; in test [2], 59.2%; in test [3], 65.5%; in test [4], 24.8%; in test [5] it was 37.5%; in test [6] it was 81.5%. Besides, the growth in test [7] was 64.5%; in test [8] it was 50.1%.
Take `O=C(Nc1ccc(OCc2ccccc2)cc1)Nc1ccc(Cl)c(C(F)(F)F)c1`: the growth was -15.9% (active) in test [1]; -1.55% (active) in test [2]; 13% in test [3]; 2.34% (active) in test [4]; 2.43% (active) in test [5]; 21.4% in test [6]. Besides, the growth in test [7] is 1.83% (active); in test [8], -36% (active).
`CCOC(=O)C1=C(N)N(c2ccccc2)C2=C(C(=O)CC(C)(C)C2)C1c1ccccc1OC` (stereo unspecified): the growth in test [1] is 105%; in test [2], 112%; in test [3] it was 107%; in test [4], 89.7%; in test [6], 101%; in test [7], 113%. In addition, in test [8], the growth is 88.7%.
In the case of `N#Cc1c(-c2ccc(F)cc2)nc(SCc2ccc(F)cc2)nc1N1CCOCC1`, the growth is 64.3% in test [1]; 93.5% in test [2]; 85.5% in test [3]; 63.7% in test [4]; 66% in test [5]; 87.4% in test [6]. The growth in test [7] is 87.2%; in test [8] it was 62.1%.
Consider `COc1ccc(C(C)=C(c2ccc(OCCCN(C)C)cc2)c2ccc(OCCCN(C)C)cc2)cc1`, for which the growth is -78.4% (active) in test [1]; -99.9% (active) in test [2]; -59.4% (active) in test [3]; -69.5% (active) in test [4]; -72.1% (active) in test [5]; -91.6% (active) in test [6]. Also, the figures for the growth in test [7] and in test [8] were -85.5% (active) and -88% (active), respectively.
As to `COc1ccc(-c2ccc(/C=N/NC(=O)c3[nH]c4ccc(Br)cc4c3-c3ccccc3)o2)cc1`, the growth in test [1] was 75.6%; in test [2] it was -45.1% (active); in test [3], 32.4%; in test [4], 10.3%; in test [5] it was 18.3%; in test [7] it was 39.8%. Also, the growth in test [8] was -2.91% (active).
Turning to `C/C(=C\c1ccc(O)cc1O)c1ccc2ccc(O)cc2[o+]1`, the growth was 45.5% in test [1]; 21.4% in test [2]; 44.8% in test [3]; 22.2% in test [4]; 26.9% in test [5]; 61.4% in test [6]. The growth in test [7] is 22.5%; in test [8] it was 64%.
In the case of `Nc1nnc(-c2c[nH]c3ccc(F)cc23)c(-c2c[nH]c3ncccc23)n1`, the growth is 46.7% in test [1]; 60.9% in test [2]; 73.6% in test [3]; 34% in test [4]; 25% in test [5]; 97.9% in test [6]. In addition, the growth was 49.5% in test [7] and 54.1% in test [8].
On to `COc1ccc(-c2cc(C(=O)N=Nc3c(O)[nH]c4ccc(Br)cc34)c3ccccc3n2)cc1`, for which the growth in test [1] is 96.3%; in test [2], 52.7%; in test [3], -59.9% (active); in test [4], -6.48% (active); in test [5] it was 16.9%; in test [6], 23.4%. The growth was 23.1% in test [7] and 11.1% in test [8].
For the compound `O=C(Nc1ccc(Cl)c(C(F)(F)F)c1)c1cncc(C#Cc2cnc3ccc(N4CCOCC4)nn23)c1`, the growth in test [1] is -14.9% (active); in test [2] it was 19.3%; in test [3], 19.4%; in test [4], -13.3% (active); in test [5], -26.7% (active); in test [6], -13.3% (active). For the same compound, the growth was -21.5% (active) in test [7] and -30.8% (active) in test [8].
Consider `CC(C)C(=O)Nc1ccc(C(=O)NC(=S)Nc2ccc(C(=O)O)cc2)cc1`, for which the growth in test [1] was 79.5%; in test [2], 102%; in test [3] it was 107%; in test [4] it was 99.9%; in test [5], 104%; in test [6], 110%. The values for the growth in test [7] and in test [8] were 106% and 96%, respectively.
Turning to `CN(C)CCNC(=O)OCCCCOc1cc(O)c2c(=O)cc(-c3ccccc3)oc2c1`, the growth was -59.9% (active) in test [1]; -51% (active) in test [2]; -31.7% (active) in test [3]; -89.8% (active) in test [4]; -68.9% (active) in test [5]; -50.8% (active) in test [6]. For the same compound, the growth in test [7] was -49.8% (active); in test [8], -81.1% (active).
